19 molecules from PubChem BioAssay (NCI) can be followed below.

This is part of a sample that, as a whole, favours compounds with a hit. Of some 83,000 tested, about 20% had one in any assay.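 Interpretation: 100, growth as untreated; towards 0, rising growth inhibition; 0, no net growth; 0 to -100, cell death. Compounds scoring below 10 were considered active.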 Unmarked numbers belong to inactive results. Active and inactive are the calls of the source.

Test systems include DU-145 prostate; K-562 leukemia; MDA-MB-231 breast; RXF 393 renal; SF-268 CNS; SF-295 CNS; SF-539 CNS; UACC-257 melanoma; M14 melanoma; MALME-3M melanoma.
Common to all, as to assay: NCI-60 one-dose screen, 48 h (100 = growth as untreated, 0 = no growth, -100 = all killed)
Common to all, as to conditions: 10 µM unless noted

For the molecule `N=c1c2c(=O)n3c(nc2nc2sc4ccc(Cl)cc4n12)-c1ccccc1Sc1ccccc1-3`, the growth in the experiment on DU-145 prostate was 38.4%; in the experiment with K-562 leukemia, 19.8%; in the experiment with MDA-MB-231 breast, 7.92% (active); in the experiment with RXF 393 renal, 38.2%; in the experiment on SF-268 CNS, 42.2%; in the experiment on SF-295 CNS, 5.48% (active). Further, the growth in the experiment on SF-539 CNS is 27.2%; in the experiment with UACC-257 melanoma, 29.9%.

Consider `COc1ccc2sc(-n3nc4nc5n(c(=O)c4c3N)-c3ccccc3Sc3ccccc3-5)nc2c1`, for which the growth in the experiment with DU-145 prostate was 99.7%; in the experiment on K-562 leukemia, 47.9%; with MDA-MB-231 breast it was 47.5%; in the experiment with RXF 393 renal, 93.8%; in the experiment on SF-268 CNS it was 86.8%; in the experiment on SF-295 CNS, 65.8%. For the same molecule, the values for the growth with SF-539 CNS, in the experiment on UACC-257 melanoma and in the experiment on M14 melanoma were 104%, 89.6% and 77.1%, respectively.

As for `CCOC(=O)NNc1[nH]c(-c2ccc(OC)cc2)cc1C#N`, the growth was 108% in the experiment with DU-145 prostate; 68.9% with K-562 leukemia; 89.8% in the experiment with MDA-MB-231 breast; 96% in the experiment on RXF 393 renal; 103% with SF-268 CNS; 111% with SF-295 CNS. The values for the growth in the experiment on SF-539 CNS and with UACC-257 melanoma were 94.3% and 92.5%, respectively.

Take `Nc1cc(N)c2nc(NCCc3ccc(Cl)c(Cl)c3)cnc2c1`: the growth is 101% in the experiment on DU-145 prostate; -23.1% (active) in the experiment on K-562 leukemia; -23.5% (active) with MDA-MB-231 breast; 51.1% in the experiment with RXF 393 renal; 30.8% in the experiment with SF-268 CNS; 89.4% with SF-295 CNS. In addition, the growth with SF-539 CNS was 89.6%; in the experiment on UACC-257 melanoma, 90.4%.

For `COc1cc(Cn2ccc3c2-c2oncc2CC3)cc(OC)c1`, the growth in the experiment on DU-145 prostate is 43.7%; in the experiment on K-562 leukemia, 24.9%; in the experiment with MDA-MB-231 breast, 44.1%; in the experiment with RXF 393 renal, 54.6%; with SF-268 CNS, 50%; with SF-295 CNS, 24.2%. Also, the growth was 19.6% in the experiment with SF-539 CNS, 53.4% in the experiment on UACC-257 melanoma and 12.7% with M14 melanoma.

`COc1ccc(/C=C2\CCCC3=C2N=C2SC=NN2C3c2ccc(OC)c(OC)c2)cc1OC` (stereo not drawn): the growth in the experiment on DU-145 prostate was 24.9%; with K-562 leukemia, 26.9%; with MDA-MB-231 breast, 55.2%; in the experiment with RXF 393 renal it was 50.4%; with SF-268 CNS, 41.6%; in the experiment with SF-295 CNS it was 46.1%. Further, the growth in the experiment with SF-539 CNS is 37.4%; in the experiment with UACC-257 melanoma, 54.6%; in the experiment with M14 melanoma, 47.5%.

As for `CCCC(=O)NNc1[nH]c(-c2cc(OC)c(OC)c(OC)c2)cc1C(=O)OCC`, the growth in the experiment on DU-145 prostate was 94.5%; with K-562 leukemia it was 37.9%; in the experiment with MDA-MB-231 breast, 107%; in the experiment on RXF 393 renal, 105%; with SF-268 CNS it was 120%; in the experiment with SF-295 CNS it was 95.3%. Further, the growth with SF-539 CNS is 91.6%; with UACC-257 melanoma, 106%.

On to `COc1ccc(/C=C(/C(=O)N2CCCCC2)c2cc(OC)c(OC)c(OC)c2)cc1`, for which the growth with DU-145 prostate is 9.17% (active); with K-562 leukemia it was 11%; with MDA-MB-231 breast, 41.5%; in the experiment with RXF 393 renal, -1.64% (active); in the experiment with SF-268 CNS it was 50.1%; with SF-295 CNS, 14.1%. In addition, the growth in the experiment on SF-539 CNS was -10.5% (active); with UACC-257 melanoma, 75%; with M14 melanoma it was -6.93% (active).

With `O=C(O)c1occ(Cl)c1Cl`, the growth in the experiment with DU-145 prostate was 114%; in the experiment on K-562 leukemia it was 101%; with MDA-MB-231 breast, 110%; with RXF 393 renal, 108%; with SF-268 CNS, 113%; in the experiment on SF-295 CNS, 101%. Besides, the growth in the experiment with SF-539 CNS was 111%; in the experiment with UACC-257 melanoma, 108%; in the experiment with M14 melanoma, 114%.

In the case of `CC(=O)c1nn(-c2ccc(C)cc2)cc1C(=O)c1cc2c(ccc3ccccc32)oc1=O`, the growth in the experiment on DU-145 prostate is 110%; with K-562 leukemia it was 81.2%; with MDA-MB-231 breast it was 73%; with RXF 393 renal it was 126%; in the experiment with SF-268 CNS it was 99.5%; with SF-295 CNS, 92.1%. Also, the growth in the experiment with SF-539 CNS is 94.1%; with UACC-257 melanoma it was 104%; with M14 melanoma it was 91.3%.

For the molecule `CCCCN(CCC)CCCCCCCCCCN1CCCc2ccccc21`, the growth was 77.1% with DU-145 prostate; 17.5% in the experiment on K-562 leukemia; 74.3% with MALME-3M melanoma; 109% with RXF 393 renal; 75.7% in the experiment with SF-268 CNS; 83.6% with SF-295 CNS. For the same molecule, the results for the growth with SF-539 CNS, in the experiment on UACC-257 melanoma and in the experiment on M14 melanoma were 101%, 106% and 88.6%, respectively.

As to `COc1ccc(Cn2cc3c(c2-c2ccccc2)CCc2cnoc2-3)cc1N`, the growth with DU-145 prostate was 13.7%; in the experiment with K-562 leukemia it was 14.8%; in the experiment on MDA-MB-231 breast, 15.2%; in the experiment on RXF 393 renal, 15.2%; in the experiment on SF-268 CNS it was 28.7%; with SF-295 CNS, -19.7% (active). The growth was -13.1% (active) with SF-539 CNS and 63.2% with UACC-257 melanoma.

As for `NCCCOc1cc2ccccc2cc1C(=O)Nc1ccc(Cl)cc1OC(=O)c1cc2ccccc2cc1OCCCN`, the growth in the experiment with DU-145 prostate is -97% (active); in the experiment with K-562 leukemia, -37.5% (active); in the experiment with MALME-3M melanoma, -70.7% (active); with RXF 393 renal it was -86.4% (active); with SF-268 CNS, -80.5% (active); in the experiment on SF-295 CNS, -76.2% (active). Also, the growth in the experiment with SF-539 CNS is -89.6% (active); in the experiment on M14 melanoma, -86.7% (active).

`CC(C)OC(=O)Nn1cnc2ccccc21`: the growth in the experiment with DU-145 prostate was 103%; in the experiment on K-562 leukemia, 96.7%; in the experiment on MDA-MB-231 breast, 117%; in the experiment with RXF 393 renal, 108%; with SF-268 CNS, 120%; in the experiment on SF-295 CNS it was 103%. Further, the growth is 95.2% in the experiment with SF-539 CNS and 109% in the experiment with UACC-257 melanoma.

For `COc1ccc(-c2cn3ccnc3c(-c3ccc4ncn(C5CCCCC5)c4c3)n2)cc1`, the growth in the experiment on DU-145 prostate was 18.2%; in the experiment on K-562 leukemia, 7.96% (active); in the experiment with MDA-MB-231 breast, 28.9%; with RXF 393 renal, -8.48% (active); in the experiment with SF-268 CNS it was 50.1%; in the experiment with SF-295 CNS, 7.49% (active). Also, the growth with SF-539 CNS is -43.4% (active); in the experiment on UACC-257 melanoma, 73.7%; with M14 melanoma it was 10.8%.

With `COc1ccc(OC)c(Cn2cc3c(c2)-c2oncc2CC3)c1`, the growth in the experiment on DU-145 prostate is 52%; with K-562 leukemia, 14.7%; in the experiment on MDA-MB-231 breast it was 42%; with RXF 393 renal, 36.7%; in the experiment on SF-268 CNS, 57.5%; with SF-295 CNS, -8.86% (active). Besides, the growth in the experiment with SF-539 CNS was -7.35% (active); in the experiment with UACC-257 melanoma it was 60.5%; with M14 melanoma, 4.07% (active).

Turning to `COc1ccccc1Nc1nnc(COc2ccc(CNC(=O)CCCC/C=C/C(C)C)cc2OC)o1`, the growth with DU-145 prostate was 99%; in the experiment on K-562 leukemia, 67.9%; in the experiment with MDA-MB-231 breast, 99.2%; in the experiment on RXF 393 renal, 103%; in the experiment with SF-268 CNS, 90.8%; in the experiment on SF-295 CNS it was 88.8%. For the same molecule, the growth with SF-539 CNS is 93.4%; in the experiment with UACC-257 melanoma, 96.7%; in the experiment on M14 melanoma, 95.4%.

Regarding `COc1ccc(/C=C(/C(=O)N2CCN(c3ccc(C)cc3)CC2)c2cc(OC)c(OC)c(OC)c2)cc1N`, the growth in the experiment with DU-145 prostate was 5.56% (active); in the experiment with K-562 leukemia, 11.2%; with MDA-MB-231 breast it was 33.6%; in the experiment with RXF 393 renal it was 55.2%; in the experiment with SF-268 CNS, 25.6%; with SF-295 CNS it was 15.4%. Also, the results for the growth in the experiment on SF-539 CNS, with UACC-257 melanoma and in the experiment with M14 melanoma were -4.4% (active), 73.8% and 3.96% (active), respectively.

In the case of `COc1ccc(OC)c(Cn2cc3c(c2-c2ccccc2)CCc2cnoc2-3)c1`, the growth in the experiment with DU-145 prostate is 94.7%; in the experiment with K-562 leukemia, 16.6%; in the experiment on MDA-MB-231 breast, 64.7%; with RXF 393 renal it was 80%; in the experiment with SF-268 CNS, 71.8%; in the experiment on SF-295 CNS, 22.8%. Also, the growth in the experiment with SF-539 CNS is 54.9%; in the experiment on UACC-257 melanoma, 79.5%.
